From the supplement of paper PMC11732987, “Enantioselective OTUD7B fragment discovery through chemoproteomics screening and high-throughput optimisation” (Communications Chemistry, 2025)

How the values were obtained:
Experiment in all cases: log2 ratio of Biotin-Ahx-Ub-VS probe labelling (fragment/DMSO); higher = less target engagement (more negative = stronger competition), active = hit call of the paper (q ≤ 0.05, log2 ratio ≤ -1)
Settings in all cases: compound concentration: 200 uM; treatment time: 3 h
USP19 = biological target: T1, USP19 (UniProt O94966)
T1 sequence (whole entry): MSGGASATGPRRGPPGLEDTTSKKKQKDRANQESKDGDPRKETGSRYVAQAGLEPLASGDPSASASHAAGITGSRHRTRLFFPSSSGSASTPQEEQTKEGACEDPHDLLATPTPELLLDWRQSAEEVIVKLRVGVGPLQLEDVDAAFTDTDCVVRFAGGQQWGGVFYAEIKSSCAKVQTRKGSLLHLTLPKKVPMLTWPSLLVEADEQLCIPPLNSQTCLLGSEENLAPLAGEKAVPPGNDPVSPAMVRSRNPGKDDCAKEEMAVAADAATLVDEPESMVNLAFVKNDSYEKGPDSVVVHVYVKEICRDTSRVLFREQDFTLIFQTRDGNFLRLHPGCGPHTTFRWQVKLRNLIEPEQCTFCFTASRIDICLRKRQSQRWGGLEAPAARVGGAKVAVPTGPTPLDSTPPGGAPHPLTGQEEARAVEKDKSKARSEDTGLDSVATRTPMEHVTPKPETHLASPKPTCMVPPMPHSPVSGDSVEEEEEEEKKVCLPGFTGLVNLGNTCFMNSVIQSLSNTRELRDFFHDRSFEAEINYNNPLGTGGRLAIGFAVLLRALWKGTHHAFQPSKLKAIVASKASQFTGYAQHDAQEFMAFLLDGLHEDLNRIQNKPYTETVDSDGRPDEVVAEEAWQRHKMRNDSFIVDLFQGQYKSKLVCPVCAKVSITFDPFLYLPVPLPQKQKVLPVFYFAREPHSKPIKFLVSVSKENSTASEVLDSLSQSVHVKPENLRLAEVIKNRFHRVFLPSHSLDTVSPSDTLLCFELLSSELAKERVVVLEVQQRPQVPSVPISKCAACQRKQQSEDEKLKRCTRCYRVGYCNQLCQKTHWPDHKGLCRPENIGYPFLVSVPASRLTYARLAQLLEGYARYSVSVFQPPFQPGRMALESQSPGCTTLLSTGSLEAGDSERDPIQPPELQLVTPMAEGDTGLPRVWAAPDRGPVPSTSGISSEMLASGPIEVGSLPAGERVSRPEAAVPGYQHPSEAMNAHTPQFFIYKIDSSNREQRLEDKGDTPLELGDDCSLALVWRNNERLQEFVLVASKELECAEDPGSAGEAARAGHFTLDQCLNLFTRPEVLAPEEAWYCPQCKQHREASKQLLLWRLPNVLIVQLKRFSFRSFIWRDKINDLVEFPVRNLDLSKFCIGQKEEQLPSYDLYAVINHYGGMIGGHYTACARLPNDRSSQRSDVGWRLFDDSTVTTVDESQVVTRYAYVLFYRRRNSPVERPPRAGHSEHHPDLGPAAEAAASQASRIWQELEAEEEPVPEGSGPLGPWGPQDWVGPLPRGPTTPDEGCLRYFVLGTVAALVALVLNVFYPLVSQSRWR
How it was run: (§1)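 The table lists average log2 ratios of fragment over vehicle, from an unpaired t-test on global-median-normalised Spectronaut label-free quantities. Proteins with ≥2 unique peptides were used. Samples were HEK293T lysate (495 µg) treated in triplicate with fragment at 200 µM or vehicle for 3 h, then with Biotin-Ahx-Ub-VS (0.5 µM final) for 1 h, with labelled DUBs NeutrAvidin-enriched and run by diaPASEF LC-MS/MS.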

USP22 = biological target: T2, USP22 (UniProt Q9UPT9)
T2 sequence (whole entry): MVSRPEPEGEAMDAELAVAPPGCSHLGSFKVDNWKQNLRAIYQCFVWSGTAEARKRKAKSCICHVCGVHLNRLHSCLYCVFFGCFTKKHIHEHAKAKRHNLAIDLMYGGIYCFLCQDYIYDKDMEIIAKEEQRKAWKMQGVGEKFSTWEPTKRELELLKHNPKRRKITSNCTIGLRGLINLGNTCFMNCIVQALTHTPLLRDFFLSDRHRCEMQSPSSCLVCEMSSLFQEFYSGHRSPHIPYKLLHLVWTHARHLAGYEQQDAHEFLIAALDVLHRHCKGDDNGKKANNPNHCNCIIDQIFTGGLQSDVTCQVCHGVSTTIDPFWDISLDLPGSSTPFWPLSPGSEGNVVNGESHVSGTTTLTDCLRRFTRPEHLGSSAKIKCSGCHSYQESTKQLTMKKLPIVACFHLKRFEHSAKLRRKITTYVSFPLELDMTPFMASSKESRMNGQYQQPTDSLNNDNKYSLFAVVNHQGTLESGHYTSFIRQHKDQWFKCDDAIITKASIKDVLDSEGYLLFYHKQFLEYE
How it was run: as §1

USP24 = USP24 (UniProt Q9UPU5)
How it was run: as §1

USP25 = biological target: T3, USP25 (UniProt Q9UHP3)
T3 sequence (whole entry): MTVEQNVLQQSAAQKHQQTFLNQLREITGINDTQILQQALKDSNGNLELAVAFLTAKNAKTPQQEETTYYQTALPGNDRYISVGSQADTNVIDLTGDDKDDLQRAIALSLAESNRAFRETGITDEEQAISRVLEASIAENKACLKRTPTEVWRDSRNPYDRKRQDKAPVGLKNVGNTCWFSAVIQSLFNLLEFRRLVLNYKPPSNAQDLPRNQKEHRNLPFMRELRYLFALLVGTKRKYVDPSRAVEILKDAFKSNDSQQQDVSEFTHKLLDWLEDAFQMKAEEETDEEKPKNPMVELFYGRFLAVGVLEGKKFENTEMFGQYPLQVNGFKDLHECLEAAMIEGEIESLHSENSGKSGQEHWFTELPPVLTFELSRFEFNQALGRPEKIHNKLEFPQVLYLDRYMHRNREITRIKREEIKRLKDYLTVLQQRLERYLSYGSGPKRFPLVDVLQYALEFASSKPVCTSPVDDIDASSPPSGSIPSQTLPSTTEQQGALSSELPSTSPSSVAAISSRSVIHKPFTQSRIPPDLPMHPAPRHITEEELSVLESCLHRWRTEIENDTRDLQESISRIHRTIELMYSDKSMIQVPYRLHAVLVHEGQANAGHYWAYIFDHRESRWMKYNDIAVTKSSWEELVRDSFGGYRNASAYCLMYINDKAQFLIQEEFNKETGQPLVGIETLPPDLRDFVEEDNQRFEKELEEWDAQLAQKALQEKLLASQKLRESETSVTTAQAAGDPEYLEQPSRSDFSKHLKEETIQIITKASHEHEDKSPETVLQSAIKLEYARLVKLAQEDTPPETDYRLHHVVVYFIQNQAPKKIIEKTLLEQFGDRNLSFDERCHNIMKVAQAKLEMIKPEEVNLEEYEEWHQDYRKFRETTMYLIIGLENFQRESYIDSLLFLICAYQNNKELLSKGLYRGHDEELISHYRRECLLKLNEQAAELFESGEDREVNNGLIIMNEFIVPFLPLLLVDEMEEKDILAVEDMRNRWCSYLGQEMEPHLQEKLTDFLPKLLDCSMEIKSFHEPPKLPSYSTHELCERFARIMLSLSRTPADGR
How it was run: as §1

USP28 = biological target: T4, USP28 (UniProt Q96RU2)
T4 sequence (whole entry): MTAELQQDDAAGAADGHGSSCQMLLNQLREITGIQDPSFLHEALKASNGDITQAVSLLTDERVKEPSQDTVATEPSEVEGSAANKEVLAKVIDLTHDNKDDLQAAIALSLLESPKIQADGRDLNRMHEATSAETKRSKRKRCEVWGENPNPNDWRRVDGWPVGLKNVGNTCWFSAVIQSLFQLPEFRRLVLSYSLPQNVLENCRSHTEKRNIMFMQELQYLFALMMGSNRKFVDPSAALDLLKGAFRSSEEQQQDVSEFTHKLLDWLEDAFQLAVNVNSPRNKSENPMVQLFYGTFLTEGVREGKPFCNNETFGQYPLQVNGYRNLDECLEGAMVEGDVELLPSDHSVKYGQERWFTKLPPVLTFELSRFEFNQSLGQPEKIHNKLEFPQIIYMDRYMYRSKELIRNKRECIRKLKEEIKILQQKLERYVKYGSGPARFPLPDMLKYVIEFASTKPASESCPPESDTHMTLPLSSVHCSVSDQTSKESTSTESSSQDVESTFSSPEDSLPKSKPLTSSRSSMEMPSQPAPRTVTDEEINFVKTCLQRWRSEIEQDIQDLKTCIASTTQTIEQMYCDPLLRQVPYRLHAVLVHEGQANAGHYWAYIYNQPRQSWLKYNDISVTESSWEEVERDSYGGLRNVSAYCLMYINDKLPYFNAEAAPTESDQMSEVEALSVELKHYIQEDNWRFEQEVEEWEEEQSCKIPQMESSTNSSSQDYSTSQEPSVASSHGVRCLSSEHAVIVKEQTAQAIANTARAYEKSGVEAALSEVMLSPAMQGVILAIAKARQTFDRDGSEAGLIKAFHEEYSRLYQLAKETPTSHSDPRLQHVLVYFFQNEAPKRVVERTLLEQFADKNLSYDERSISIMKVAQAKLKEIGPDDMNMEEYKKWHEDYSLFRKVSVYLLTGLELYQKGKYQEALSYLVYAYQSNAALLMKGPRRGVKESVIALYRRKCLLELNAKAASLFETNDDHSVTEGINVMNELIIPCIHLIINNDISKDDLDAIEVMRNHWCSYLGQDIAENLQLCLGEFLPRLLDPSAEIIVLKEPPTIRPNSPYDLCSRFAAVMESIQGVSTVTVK
How it was run: as §1

Measured: log2 ratio of Biotin-Ahx-Ub-VS probe labelling

Chain of USP24 (Q9UPU5 whole entry): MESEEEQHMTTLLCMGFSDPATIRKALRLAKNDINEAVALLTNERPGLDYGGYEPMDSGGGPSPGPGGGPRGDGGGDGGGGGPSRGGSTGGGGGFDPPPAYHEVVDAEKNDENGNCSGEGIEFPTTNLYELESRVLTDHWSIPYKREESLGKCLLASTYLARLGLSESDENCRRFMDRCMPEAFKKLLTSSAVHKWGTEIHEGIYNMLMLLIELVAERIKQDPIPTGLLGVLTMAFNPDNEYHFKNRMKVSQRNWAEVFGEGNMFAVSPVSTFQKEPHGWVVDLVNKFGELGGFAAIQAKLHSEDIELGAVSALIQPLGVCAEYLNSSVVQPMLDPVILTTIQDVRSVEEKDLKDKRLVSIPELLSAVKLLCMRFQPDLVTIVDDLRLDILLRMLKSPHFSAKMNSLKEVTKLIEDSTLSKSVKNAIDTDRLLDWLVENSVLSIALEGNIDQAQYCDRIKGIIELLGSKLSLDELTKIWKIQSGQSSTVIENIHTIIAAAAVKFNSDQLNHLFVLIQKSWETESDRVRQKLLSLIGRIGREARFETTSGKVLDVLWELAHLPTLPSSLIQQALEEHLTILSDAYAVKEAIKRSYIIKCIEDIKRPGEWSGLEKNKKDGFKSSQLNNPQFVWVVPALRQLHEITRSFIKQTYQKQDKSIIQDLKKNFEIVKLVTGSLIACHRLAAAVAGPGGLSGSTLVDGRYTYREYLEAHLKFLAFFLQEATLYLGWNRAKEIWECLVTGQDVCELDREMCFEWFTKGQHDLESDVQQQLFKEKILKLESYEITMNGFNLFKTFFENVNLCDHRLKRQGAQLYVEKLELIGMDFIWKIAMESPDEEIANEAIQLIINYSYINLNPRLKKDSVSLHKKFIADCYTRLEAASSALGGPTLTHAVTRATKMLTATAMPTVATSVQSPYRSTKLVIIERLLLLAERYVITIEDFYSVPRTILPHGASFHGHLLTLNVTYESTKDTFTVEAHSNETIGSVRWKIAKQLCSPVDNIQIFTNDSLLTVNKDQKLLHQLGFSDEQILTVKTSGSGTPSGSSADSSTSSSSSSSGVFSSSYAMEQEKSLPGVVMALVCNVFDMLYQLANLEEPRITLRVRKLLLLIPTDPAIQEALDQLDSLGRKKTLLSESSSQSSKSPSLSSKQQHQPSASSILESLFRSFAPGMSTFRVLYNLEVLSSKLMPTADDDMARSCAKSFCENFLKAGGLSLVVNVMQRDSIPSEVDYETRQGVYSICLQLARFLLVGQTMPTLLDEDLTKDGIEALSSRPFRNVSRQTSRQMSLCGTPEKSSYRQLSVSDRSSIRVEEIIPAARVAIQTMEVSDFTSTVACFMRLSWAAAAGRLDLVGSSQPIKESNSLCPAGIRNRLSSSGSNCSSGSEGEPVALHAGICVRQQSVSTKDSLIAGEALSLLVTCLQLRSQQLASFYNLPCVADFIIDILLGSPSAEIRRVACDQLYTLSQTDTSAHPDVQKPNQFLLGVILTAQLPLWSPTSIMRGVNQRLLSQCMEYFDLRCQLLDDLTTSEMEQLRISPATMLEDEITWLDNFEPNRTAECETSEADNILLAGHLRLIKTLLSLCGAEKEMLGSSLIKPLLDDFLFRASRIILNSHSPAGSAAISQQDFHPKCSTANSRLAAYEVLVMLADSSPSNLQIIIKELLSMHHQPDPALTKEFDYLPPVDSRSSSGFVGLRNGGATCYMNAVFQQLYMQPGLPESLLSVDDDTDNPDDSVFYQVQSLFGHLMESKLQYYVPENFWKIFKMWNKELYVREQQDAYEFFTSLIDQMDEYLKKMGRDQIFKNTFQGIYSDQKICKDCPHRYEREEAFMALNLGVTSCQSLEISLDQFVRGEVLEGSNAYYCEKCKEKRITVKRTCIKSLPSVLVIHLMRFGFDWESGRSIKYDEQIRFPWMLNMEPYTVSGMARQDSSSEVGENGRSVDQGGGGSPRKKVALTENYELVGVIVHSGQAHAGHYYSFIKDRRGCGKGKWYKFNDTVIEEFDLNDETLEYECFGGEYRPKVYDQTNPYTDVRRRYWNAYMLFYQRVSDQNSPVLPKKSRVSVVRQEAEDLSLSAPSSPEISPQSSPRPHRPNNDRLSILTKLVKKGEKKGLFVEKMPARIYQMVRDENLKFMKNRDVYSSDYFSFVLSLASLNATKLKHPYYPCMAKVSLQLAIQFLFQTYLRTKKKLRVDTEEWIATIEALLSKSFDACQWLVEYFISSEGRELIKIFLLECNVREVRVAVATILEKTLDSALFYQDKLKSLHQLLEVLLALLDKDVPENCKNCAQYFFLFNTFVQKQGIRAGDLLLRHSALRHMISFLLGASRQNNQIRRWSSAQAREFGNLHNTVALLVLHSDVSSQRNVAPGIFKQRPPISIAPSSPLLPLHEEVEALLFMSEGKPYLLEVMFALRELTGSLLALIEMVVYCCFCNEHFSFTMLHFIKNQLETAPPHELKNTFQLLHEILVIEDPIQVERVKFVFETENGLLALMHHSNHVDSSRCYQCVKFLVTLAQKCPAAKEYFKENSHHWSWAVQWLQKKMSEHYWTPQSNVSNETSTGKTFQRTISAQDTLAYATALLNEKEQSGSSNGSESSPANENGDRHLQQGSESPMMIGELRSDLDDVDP

Cc1cccc2nc(CCNC(=O)CCl)cn12.Cl
inactive: USP19 -0.242 | USP22 0.075 | USP24 -0.429 | USP25 -0.267 | USP28 -0.53
